This is a sample that favours compounds with a hit; in the whole collection about 1.8% have one here.
ABCB6 inh 2 – inhibitors of human ABC transporter ABCB6; Q9NP58; K562-ABCB6 porphyrin accumulation, flow cytometry, 1 h; hits give low values; fluorescence ratio to DMSO, % at 10 µM; 0.19% of 360,000 active;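 active = fluorescence ratio to DMSO below 75%, the collection mean minus 3 SD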;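 note: signal is porphyrin accumulated inside mitochondria; 100% equals median channel fluorescence of DMSO control wells; lower ratio means ABCB6 inhibition with less porphyrin fluorescence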
Target sequence (Q9NP58 whole entry, looked up): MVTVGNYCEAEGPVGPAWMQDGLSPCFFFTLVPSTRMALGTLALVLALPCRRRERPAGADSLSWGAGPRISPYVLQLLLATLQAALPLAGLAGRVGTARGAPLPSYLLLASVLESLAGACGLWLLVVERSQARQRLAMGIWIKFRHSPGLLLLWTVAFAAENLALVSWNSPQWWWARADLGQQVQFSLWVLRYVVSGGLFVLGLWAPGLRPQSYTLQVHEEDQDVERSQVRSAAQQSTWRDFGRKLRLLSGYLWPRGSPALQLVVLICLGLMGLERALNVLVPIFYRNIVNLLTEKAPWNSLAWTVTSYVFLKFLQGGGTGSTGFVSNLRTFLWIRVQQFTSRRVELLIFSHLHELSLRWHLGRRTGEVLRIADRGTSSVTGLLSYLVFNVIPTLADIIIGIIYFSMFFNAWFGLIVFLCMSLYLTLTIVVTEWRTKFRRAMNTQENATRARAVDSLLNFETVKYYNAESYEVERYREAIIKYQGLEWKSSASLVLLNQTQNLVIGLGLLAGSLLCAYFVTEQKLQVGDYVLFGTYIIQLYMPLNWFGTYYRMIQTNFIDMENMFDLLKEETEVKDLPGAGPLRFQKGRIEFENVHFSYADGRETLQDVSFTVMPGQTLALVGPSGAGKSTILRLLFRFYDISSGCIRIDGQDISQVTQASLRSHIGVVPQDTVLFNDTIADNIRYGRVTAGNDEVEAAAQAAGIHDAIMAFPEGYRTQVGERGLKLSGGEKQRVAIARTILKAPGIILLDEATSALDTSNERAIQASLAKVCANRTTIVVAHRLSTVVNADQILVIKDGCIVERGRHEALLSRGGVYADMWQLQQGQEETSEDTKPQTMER
Myeloid diff MLP – promotes myeloid progenitor differentiation | ER-HoxA9 myeloid progenitors, lysozyme-GFP differentiation, flow cytometry | calls only at 10 µM | 1% of 360,000 active;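 active = normalized GFP-positive differentiation at or above the plate's own cutoff, the solvent-only control mean plus 3 SD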;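 note: cells exposed to compound for four days before flow analysis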
Granule exo inh – blocks lytic granule exocytosis; TALL-104 LAMP-1 surface exposure, flow cytometry; cells stimulated with thapsigargin and PMA; inhibition, % at 10 µM; 0.66% of 360,000 active; AID 651702;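 active = inhibition above about 55%, limit read from the data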
Myeloid diff – compounds promoting myeloid differentiation. shares compounds with Myeloid diff MLP. ER-HoxA9 myeloid progenitors, GFP/Mac1 double-positive flow. calls only. 2% of 2,300 active. AID 651706;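 active = share of green or green-and-red cells above 9 and 9% in run 1 or 4 and 3% in run 2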
GFP autofluor – compound fluorescence in myeloid differentiation counter-screen | shares compounds with Myeloid diff MLP | ER-HoxA9 myeloid progenitors, no estrogen, GFP autofluorescence flow cytometry; vehicle wells 0%, positive control 100% | fluorescence response, % (concentration not given with the values) | 7.4% of 2,300 active;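 active = over 5% cells positive for green fluorescent reporter, or over 2% positive for both it and APC stain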;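 note: range taken on the double positive population between DMSO and positive control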
Starred values were filed as active, the others as inactive; i = inactive; ? = inconclusive; / = not tested or not shown; + = active, no number.

SMILES | ABCB6 inh 2 | Myeloid diff MLP | Granule exo inh | Myeloid diff | GFP autofluor
Nc1ncnc2c1ncn2[C@@H]1O[C@H](C(=O)N2CCN(c3ccc(Cl)cn3)CC2)[C@@H](O)[C@H]1O | 94 | i | -3 | / | /
CCCCc1c(-c2cccc(OC)c2)ncn1CCc1ccccc1OC | 93 | + | 30 | i | 0
O=C(Nc1ccn(CCCN2CCN(c3ccccn3)CC2)c(=O)n1)OCc1ccccc1 | 98 | i | -2 | / | /
CC1=C(C(=O)OCc2ccc3c(c2)OCO3)C(c2ccc(F)cc2)NC(=O)N1 (stereo unspecified) | 93 | + | -2 | i | 0
CC(=O)Nc1ccc(Nc2nnc(-c3ccc(C)c(S(N)(=O)=O)c3)c3ccccc23)cc1 | 181 | i | -2 | / | /
COc1ccc(C(C)=O)c(OCC(=O)NCCC2=CCCCC2)c1 | 102 | i | -6 | / | /
O=C(c1ccc(Cl)c(S(=O)(=O)NCc2ccco2)c1)N1CCN(c2ccccc2F)CC1 | 100 | i | -1 | / | /
N#CC1=C(N)Oc2n[nH]c(-c3ccccn3)c2C1c1c(F)cccc1Cl (stereo unspecified) | 90 | i | 0 | i | 0
CCS(=O)(=O)Nc1ccc(-c2cc(-c3ccccc3)c3cc(C)ccc3n2)cc1 | 101 | i | 2 | i | 0
O=C(c1ccco1)N1CCN(C2CN(C3CCCCC3)S(=O)(=O)C2)CC1 (stereo unspecified) | 102 | i | -3 | / | /
COc1ccccc1/C=C/C=C1\Oc2c(ccc(O)c2CN2CCN(CCO)CC2)C1=O | 109 | i | 16 | i | 0
COc1ccc(Cn2c(=N)c(C(=O)NCC3CCCO3)cc3c(=O)n4ccccc4nc32)cc1 (stereo unspecified) | 108 | i | -5 | i | 0
O=C(NC1CCCC1)C(c1ccc(F)cc1)N1CCC(O)(c2ccc(Cl)cc2)CC1 (stereo unspecified) | / | i | 4 | / | /
CC1CCCCN1C(=O)/C=C/c1ccccc1[N+](=O)[O-] (stereo unspecified) | 102 | i | -3 | / | /
C[C@@H]1CN([C@H](C)CO)S(=O)(=O)c2ccc(Br)cc2O[C@H]1CN(C)C(=O)Cc1ccccn1 | 96 | i | 0 | / | /
CC(C)(C)CC(=O)Nc1nnc(SCC(=O)NC2CCCCC2)s1 | 85 | i | -11 | / | /
Cc1ccnn1CC(=O)N/N=C/c1cccs1 | 103 | i | -6 | / | /
CN(C(=O)c1cc2sccc2n1C)C1CCCCC1 | 101 | + | -2 | i | 0
Cc1cccc(C)c1NC(=O)CNC(=O)c1ccncc1 | 104 | i | 3 | / | /
COc1nc(C)ccc1-c1noc(-c2ccccn2)n1 | 103 | i | -2 | i | 0
O=C(CCSc1nnc2scc(-c3ccccc3)n12)NCc1ccc2c(c1)OCO2 | 95 | i | 2 | i | 0
O=C(NCC(c1cccs1)N1CCOCC1)c1ccc(OCc2ccccc2)cc1 (stereo unspecified) | 100 | + | -2 | i | 0
COc1ccc(NC(=O)c2ccco2)cc1NC(=O)c1c(OC)cccc1OC | 99 | i | -5 | / | /
CCOC(=O)N1CCN(CCC(=O)Nc2ccc(C)cc2)CC1 | 94 | i | 2 | / | /
COc1cccc(CNC(=O)[C@@H]2CCCN2C(=O)[C@@H]2CCCN2C(=O)c2cccs2)c1 | 99 | i | 0 | / | /
SMILES | ABCB6 inh 2 | Myeloid diff MLP | Granule exo inh | Myeloid diff | GFP autofluor
CC(C)NC(=S)NCc1cccs1 | 98 | i | 0 | / | /
Cc1c(C(=O)N2CCC(C)CC2)oc2ccc3c(c12)C(O)CC1(CCCCC1)O3 (stereo unspecified) | 98 | + | -4 | i | 1
O=c1/c(=C\c2cccnc2)sc2nc3ccccc3n12 | 102 | i | 2 | / | /
COc1cccc(NC(=O)c2ccccc2N2C(=O)C3C4C=CC(C5CC45)C3C2=O)c1 (stereo unspecified) | 92 | ? | 12 | / | /
CCn1c2c(c3cc(Br)ccc31)CCC/C2=N\O | 104 | i | 6 | / | /
CC(C)N1CCC1(C)C(=O)Nc1ccc(-n2cccc2)cc1 (stereo unspecified) | 96 | i | 13 | / | /
O=C(CSc1nccn(-c2ccc(F)c(F)c2)c1=O)NC1CCCC1 | 102 | i | 23 | / | /
OCC[C@H]1C[C@H](O)[C@@H](O)[C@@]2(OCCCc3ccccc32)O1 | 102 | + | -1 | i | 0
CCOC(=O)c1c(C)[nH]c(C(=O)OCC(=O)NCCc2ccc(OCC)c(OCC)c2)c1C | 101 | + | 4 | i | 0
Nc1nc(Nc2ccccc2)sc1C(=O)c1ccccc1 | 97 | i | 7 | / | /
COc1ccc(-n2c(C)cc(C(=O)COc3ccc(C)nc3[N+](=O)[O-])c2C)cc1 | 99 | i | -2 | / | /
Cc1ccc(C2=NN(S(C)(=O)=O)C(c3cccs3)C2)cc1 (stereo unspecified) | 95 | i | 1 | i | 0
Cc1ccccc1C(=O)Nc1ccc2c(C#N)c3nc4ccccc4nc3n2c1 | 409 | + | 6 | i | 2.3*
CCCOn1nnnc1-c1ccccc1 | 99 | i | 0 | i | 0
